Experimental data published in PubChem BioAssay (EPA / NIEHS).
Results filed as inconclusive are left out. Activity calls are given as the source filed them. The calls were made as follows, unless noted: active = hit-call score of the fitted dose curve at least 0.9, where 1 is the maximum; inactive = score below 0.9.

Read-out: xenobiotic metabolism (CYP2C9), CYP2C9 (gene 1559)
Experiment: CLD_CYP2C9_6hr: CellzDirect (CLD) Gene Expression Assay for xenobiotic metabolism (CYP2C9) at 6 hours (AID 2283664; active = hit-call score of the fitted dose curve at least 0.9, where 1 is the maximum)
Outline: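 Readout is qNPA chemiluminescence of CYP2C9 mRNA, taken 6 h after dosing of cultured human liver primary cells at several concentrations. Activity is the increase over 0.2% DMSO baseline. Morphology-based cytotoxicity flagged yes/no.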

Row | Structure (SMILES) | outcome | AC50
1 | CC(C)(c1ccc(O)cc1)c1ccc(O)cc1 | inactive | –
2 | S=C(S)NCCNC(=S)S.[Mn+2].[S-]C([S-])=NCCN=C([S-])[S-].[Zn+2] | inactive | –
3 | N#CSCSc1nc2ccccc2s1 | – | 36.1 µM (active)

Tested on: not listed separately
Experiment: ATG_M_32_XSP2: Attagene TRANS-FACTORIAL Multi-Species (XSP2) HepG2 Assay for M19 Transcription Factor (Internal Marker) (AID 2283826; active = hit-call score of the fitted dose curve at least 0.9, where 1 is the maximum)
Outline: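 Total RNA is taken from compound-treated HepG2 cells after 24 h and reverse-transcribed; reporter cDNA is PCR-amplified, end-labelled with 6-FAM, digested with HpaI for 2h at 37 C and sized by capillary electrophoresis. Activity is fitted in the positive direction against DMSO.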

Row | Structure (SMILES) | outcome
4 | CC(C)(c1ccc(O)cc1)c1ccc(O)cc1 | inactive
5 | Oc1ccc(C(c2ccc(O)cc2)C(Cl)(Cl)Cl)cc1 | inactive
6 | C=CCOC(Cn1ccnc1)c1ccc(Cl)cc1Cl (stereo not drawn) | inactive

Tested on: not listed separately
Experiment: Tanguay_ZF_120hpf_MUSC: Oregon State University Tanguay Lab 120 Hour Post-fertilization zebrafish Assay for Muscle Malformation (AID 2284401)
Outline: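 Scored as a binary brightfield endpoint at 120 hpf, fitted versus DMSO. Single dechorionated wild-type (Tropical 5D) zebrafish embryos per well, statically exposed at 28C from 6 hpf onward with final DMSO 0.64%.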

Row | Structure (SMILES) | outcome
7 | O=C(O)C(F)(F)C(F)(F)OC(F)(F)F | inactive
8 | C=CC(F)(F)C(F)(F)C(F)(F)C(F)(F)C(F)(F)C(F)(F)C(F)(F)C(F)(F)C=C | inactive
9 | C[Si](Cl)(Cl)CCC(F)(F)C(F)(F)C(F)(F)C(F)(F)C(F)(F)C(F)(F)F | inactive
10 | O=P(O)(O)OCCC(F)(F)C(F)(F)C(F)(F)C(F)(F)C(F)(F)C(F)(F)F | inactive
11 | O=S(=O)(OCC(F)(F)F)C(F)(F)C(F)(F)C(F)(F)C(F)(F)F | inactive
12 | O=S(=O)(OCCOC(F)(F)F)C(F)(F)F | inactive
13 | O=C(O)C(F)(OC(F)(F)C(F)(OC(F)(F)C(F)(F)C(F)(F)F)C(F)(F)F)C(F)(F)F (stereo not drawn) | inactive
14 | OCC(F)(F)C(F)(F)C(F)(F)C(F)(F)C(F)(F)C(F)(F)C(F)(F)C(F)(F)C(F)(F)C(F)(F)C(F)(F)F | inactive
15 | FC(F)(F)C(F)(F)C(F)(F)C(F)(F)C(F)(F)C(F)(F)CC[Si](Cl)(Cl)Cl | inactive
16 | NC(=O)C(F)(F)C(F)(F)C(F)(F)C(F)(F)F | inactive
17 | OCC(F)(F)C(F)(F)C(F)(F)C(F)F | inactive
18 | O=C(O)C(F)(F)C(F)(F)C(F)(F)OC(F)(F)F | inactive
